The results in this text go back to PubChem BioAssay.

Assay [1] can be described thus: anti-His antibody binders, primary screen, artefact control for SMM control protein annotation, biochemical, small-molecule microarray, 635 nm fluorescence (AID 1128).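 Note: score merges feature fluorescence with signal-to-noise for each printed compound spot.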 The conditions noted are these: anti-His Alexa647 antibody binding, higher = more signal.
Assay [2] concerns Human papillomavirus type 1a E7 protein (residues 1-88). The assay can be described thus: HPV1a E7 small-molecule binders, primary screen, biochemical, small-molecule microarray, residues 1-88, 635 nm (AID 1129). The conditions noted are these: small-molecule microarray binding, fluorescence 635 nm; higher = more signal.
The target of assay [3] is Focal adhesion kinase 1 (Homo sapiens) (UniProt Q05397). The assay can be described thus: small-molecule microarray binders of FAK, primary screen, biochemical, 635/667 nm fluorescence, BSA, DTT (AID 1130).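 Note: composite of spot emission at 667 nm and signal to noise over triplicate slides.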 The conditions noted are these: PTK2 binding, 635 nm fluorescence, higher = more signal.
For assay [4], the system named is Fibrinogen (Alexa647-labelled). The assay can be described thus: fibrinogen binders on compound microarrays, profiling panel, artefact control for SMM control-protein annotation, biochemical, small-molecule microarray, 635/667 nm fluorescence (AID 1131).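 Note: z-score merges 667 nm fluorescence with per-spot signal-to-noise over triplicate slides.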 The conditions noted are these: fibrinogen-A647 binding fluorescence, higher = more signal.
In assay [5] the target is Follistatin (Homo sapiens) (UniProt P19883). The assay can be described thus: follistatin binders on small-molecule microarrays, primary screen, biochemical, small-molecule microarray, 635/667 nm fluorescence (AID 1132). The conditions noted are these: FST binding, 635 nm fluorescence, higher = more signal.
Assay [6] has as its target Fibroblast growth factor 2 (Homo sapiens) (UniProt P09038). The experiment in a line: FGF2 binders on small-molecule microarrays, primary screen, biochemical, small-molecule microarray, 635/667 nm fluorescence (AID 1133). The conditions noted are these: small-molecule microarray binding, FGF2, fluorescence 635/667; higher = more signal.
Assay [7] in a line: mitochondrial membrane potential change in A549 cells, profiling panel, cell-based, JC-1 fluorescence, basal, 24 h, 100 nL (AID 1138).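 Note: A549 lung adenocarcinoma cells under basal conditions with no added stimulus; test concentration not given here.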 The conditions noted are these: higher = more signal.
Another assay concerns Lefty1. The experiment in a line: Lefty1 binders on small-molecule microarrays, primary screen, biochemical, small-molecule microarray, 635/667 nm fluorescence (AID 1139). The conditions noted are these: small-molecule microarray binding, fluorescence 635/667; higher = more signal.
Assay [8] relates to wheat germ agglutinin (Triticum aestivum), Alexa647-labelled. The assay can be described thus: wheat germ agglutinin binders on compound microarrays, profiling panel, artefact control for SMM control-protein annotation, biochemical, small-molecule microarray, 635/667 nm fluorescence (AID 1140).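 Note: score merges 667 nm feature emission with signal to noise over triplicate slides.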 The conditions noted are these: WGA-A647 binding, 635 nm fluorescence, higher = more signal.

Assay [9] deals with Luciferin 4-monooxygenase (Photinus pyralis) (UniProt P08659). The assay can be described thus: firefly luciferase enzyme inhibitors, primary screen, biochemical, luminescence, purified enzyme, 2006 set (AID 1141).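 Note: cell-free assay with purified firefly luciferase at 100 ng per well in PBS; test concentration not given here.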 The conditions noted are these: SteadyGlo luminescence, 30 min, higher = more signal, called active from +8 up or from −8 down.

Calls of active or inactive are those of the source.

Follistatin (Homo sapiens), sequence (P19883 whole entry, looked up): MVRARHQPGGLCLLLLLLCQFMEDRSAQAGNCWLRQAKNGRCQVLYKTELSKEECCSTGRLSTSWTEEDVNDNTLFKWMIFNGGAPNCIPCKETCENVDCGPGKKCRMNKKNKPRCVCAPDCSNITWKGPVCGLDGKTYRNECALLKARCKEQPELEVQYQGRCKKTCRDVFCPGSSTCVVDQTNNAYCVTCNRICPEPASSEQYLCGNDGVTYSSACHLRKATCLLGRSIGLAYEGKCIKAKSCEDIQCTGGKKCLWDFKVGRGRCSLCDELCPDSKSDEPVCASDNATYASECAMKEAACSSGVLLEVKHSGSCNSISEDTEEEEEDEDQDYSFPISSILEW
Luciferin 4-monooxygenase (Photinus pyralis), sequence (P08659 whole entry, looked up): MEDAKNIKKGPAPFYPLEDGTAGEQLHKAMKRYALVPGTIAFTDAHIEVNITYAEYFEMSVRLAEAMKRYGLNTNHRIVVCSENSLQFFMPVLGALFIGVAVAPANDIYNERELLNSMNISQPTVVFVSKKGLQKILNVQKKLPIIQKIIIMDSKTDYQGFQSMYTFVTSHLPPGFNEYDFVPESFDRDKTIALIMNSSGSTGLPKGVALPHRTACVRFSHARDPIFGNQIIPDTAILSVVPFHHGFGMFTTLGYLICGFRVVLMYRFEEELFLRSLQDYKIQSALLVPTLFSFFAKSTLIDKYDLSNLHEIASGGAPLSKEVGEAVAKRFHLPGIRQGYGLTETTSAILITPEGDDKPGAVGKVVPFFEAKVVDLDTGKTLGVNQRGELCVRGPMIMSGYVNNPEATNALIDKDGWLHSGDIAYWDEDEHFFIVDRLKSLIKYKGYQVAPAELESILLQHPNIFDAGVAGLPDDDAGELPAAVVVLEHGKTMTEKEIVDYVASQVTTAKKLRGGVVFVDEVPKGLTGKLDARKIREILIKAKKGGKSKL
Focal adhesion kinase 1 (Homo sapiens), sequence (Q05397 whole entry, looked up): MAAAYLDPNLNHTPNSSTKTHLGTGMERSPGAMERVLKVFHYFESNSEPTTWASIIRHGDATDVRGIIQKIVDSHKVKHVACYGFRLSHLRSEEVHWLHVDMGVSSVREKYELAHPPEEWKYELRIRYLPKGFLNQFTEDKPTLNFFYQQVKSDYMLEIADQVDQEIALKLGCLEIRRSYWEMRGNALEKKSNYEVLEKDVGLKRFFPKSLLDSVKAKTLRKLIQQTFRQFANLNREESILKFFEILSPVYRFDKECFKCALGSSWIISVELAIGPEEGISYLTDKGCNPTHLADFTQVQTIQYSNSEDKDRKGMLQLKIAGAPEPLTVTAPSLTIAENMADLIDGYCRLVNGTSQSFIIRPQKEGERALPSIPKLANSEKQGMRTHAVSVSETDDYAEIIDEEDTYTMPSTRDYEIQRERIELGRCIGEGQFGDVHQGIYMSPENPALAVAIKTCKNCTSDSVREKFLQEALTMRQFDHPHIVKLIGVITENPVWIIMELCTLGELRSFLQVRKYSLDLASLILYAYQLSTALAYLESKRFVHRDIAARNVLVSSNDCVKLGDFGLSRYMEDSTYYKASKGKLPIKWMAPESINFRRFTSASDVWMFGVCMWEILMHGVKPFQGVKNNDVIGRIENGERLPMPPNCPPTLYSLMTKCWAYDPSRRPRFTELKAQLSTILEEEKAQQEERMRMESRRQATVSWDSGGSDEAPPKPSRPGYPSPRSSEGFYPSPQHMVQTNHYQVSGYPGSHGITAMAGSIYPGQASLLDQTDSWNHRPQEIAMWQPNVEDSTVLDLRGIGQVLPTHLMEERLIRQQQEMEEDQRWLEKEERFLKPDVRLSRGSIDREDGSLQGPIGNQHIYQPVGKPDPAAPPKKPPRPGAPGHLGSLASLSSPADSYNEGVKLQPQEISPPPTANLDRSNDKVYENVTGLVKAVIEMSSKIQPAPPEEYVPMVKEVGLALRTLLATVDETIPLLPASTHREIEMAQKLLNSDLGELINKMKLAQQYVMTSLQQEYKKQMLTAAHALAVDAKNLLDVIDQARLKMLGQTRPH
Fibroblast growth factor 2 (Homo sapiens), sequence (P09038 whole entry, looked up): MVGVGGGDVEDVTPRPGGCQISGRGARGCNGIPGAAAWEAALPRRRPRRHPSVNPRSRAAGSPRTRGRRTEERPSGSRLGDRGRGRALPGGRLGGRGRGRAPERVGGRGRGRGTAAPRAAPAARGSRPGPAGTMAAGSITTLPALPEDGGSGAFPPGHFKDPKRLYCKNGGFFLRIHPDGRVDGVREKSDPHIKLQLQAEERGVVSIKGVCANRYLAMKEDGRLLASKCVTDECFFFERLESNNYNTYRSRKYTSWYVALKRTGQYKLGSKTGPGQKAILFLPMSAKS

`O=C1O[C@@H](c2ccccc2)[C@@H](c2ccccc2)N2[C@@H](c3ccc(OCCO)cc3)[C@]3(C(=O)Nc4ccc(C#CCCO)cc43)[C@@H](C(=O)O)[C@H]12`: the composite z-score in assay [1] was determined as 2.76; in [2], 1.14; in [3] it was 0.453; in assay [4] it was 0.95; in assay [5], 1.11; in assay [6], 0.871. For the same compound, the figures for the composite z-score (in the assay on Lefty1; in assay [8]) were 0.45 and 1.14, respectively. Moreover, the z-score in assay [7] was 0.329; in assay [9] it was -1.71 (inactive).

On to `C=C(CCCC)/C(=C/C[C@H](OC(=O)c1ccncc1)c1cccc(OCCO)c1)c1cnc2ccccc2c1`, for which the composite z-score in assay [1] was 0.13; in assay [2] it was 1.1; in assay [3], 0.469; in assay [4], 0.957; in assay [5] it was 1.11; in [6], 0.688. Besides, the values for the composite z-score (in the assay with Lefty1; in assay [8]) were 1.07 and 0.851, respectively. Also, the z-score in assay [7] is 2.01; in [9], -0.78 (inactive).

With `C=CCOC(=O)[C@H]1[C@@H]2C(=O)O[C@@H](c3ccccc3)[C@@H](c3ccccc3)N2[C@@H](c2ccc(OCCOC(=O)[C@@H]3C[C@@H]4C(=O)N[C@@H](CCCCNC(C)=O)C(=O)N4[C@@H]3c3cccc(OCCO)c3)cc2)[C@]12C(=O)Nc1ccccc12`, the composite z-score was found to be 2.81 in assay [1]; 1.19 in assay [2]; 0.838 in assay [3]; 0.276 in assay [4]; 1.25 in assay [5]; 1.53 in assay [6]. Moreover, the composite z-score in the assay on Lefty1 was 0.581; in assay [8], -0.185. In addition, the z-score in assay [7] is -0.0996; in [9], -0.878 (inactive).

For the compound `O=C1[C@H]2C=C(I)[C@H](C[C@@H]2OCCCCCCO)[C@@]12CO2`, the composite z-score in [1] is -0.624; in assay [2] it was -0.334; in assay [3], -0.0716; in [4], -0.312; in assay [5] it was 1.12; in assay [6] it was 0.888. The composite z-score is 1.07 in the assay on Lefty1 and -0.291 in assay [8]. In addition, the z-score was 0.368 in [7] and 0.683 (inactive) in assay [9].

On to `NC(=O)NCC#Cc1ccc2c(c1)[C@]1(C(=O)N2)[C@H](c2ccc(OCCO)cc2)N2[C@H](c3ccccc3)[C@H](c3ccccc3)OC(=O)[C@H]2[C@@H]1C(=O)NC[C@H](O)c1ccccc1`, for which the composite z-score in [1] is -0.454; in assay [2] it was 0.542; in [3], 0.115; in assay [4], 0.879; in assay [5] it was 1.25; in assay [6], -0.0515. The composite z-score is 0.395 in the assay with Lefty1 and 0.259 in [8]. Further, the values for the z-score in assay [7] and in assay [9] were -1.08 and 0.409 (inactive), respectively.

Turning to `CC1=C([C@H](O)CCc2ccccc2)[C@H](CO)n2c(=O)n(-c3ccccc3)c(=O)n2C1`, the composite z-score was -0.56 in assay [1]; -0.37 in assay [2]; -0.168 in assay [3]; -0.178 in assay [4]; 0.155 in assay [5]; 0.302 in [6]. In addition, the composite z-score was 0.27 with Lefty1 and -0.137 in [8]. For the same compound, the z-score in [7] was 1.18; in [9], -0.728 (inactive).

With `CC(C)NC(=O)[C@@]1(c2ccc([N+](=O)[O-])cc2)CC(=O)N(CC23CC4CC(CC(C4)C2)C3)[C@@H]1c1ccc(CO)cc1`, the composite z-score is 0.999 in assay [1]; 1.18 in assay [2]; 0.601 in assay [3]; 0.948 in assay [4]; 1.35 in assay [5]; 1.55 in assay [6]. The composite z-score with Lefty1 amounted to 1.51; in assay [8], 0.738. Also, the z-score in [7] was -0.237; in assay [9], 0.346 (inactive).

`COC(=O)C1=CC(CCCO)=CC(c2cccs2)N(Cc2cc3c(cc2Br)OCO3)C=C1C(=O)OC` (stereo not given): the composite z-score is 2.57 in assay [1]; 1.25 in [2]; 0.87 in [3]; 0.999 in [4]; 1.08 in assay [5]; 1.43 in [6]. For the same compound, the composite z-score in the assay with Lefty1 is 0.273; in [8] it was 1.13. Moreover, the z-score was 1.33 in assay [7] and -1.39 (inactive) in assay [9].

Consider `COCCOC(=O)N1C(=O)[C@@]2(c3cc(C#CCC(C(=O)OC)C(=O)OC)ccc31)[C@H](c1ccc(O)cc1)N1[C@H](c3ccccc3)[C@H](c3ccccc3)OC(=O)[C@H]1[C@@H]2C(=O)Nc1nc2ccccc2s1`, for which the composite z-score in [1] amounted to 1.15; in assay [2], 1.21; in [3], 2.02; in assay [4], 0.954; in [5], 1.42; in [6] it was 1.54. Also, the composite z-score was 1.44 in the assay with Lefty1 and 0.968 in [8]. Further, the z-score in assay [7] was -2.1; in [9], -0.344 (inactive).

On to `COC(=O)C(CC#Cc1ccc2c(c1)[C@]1(C(=O)N2)[C@H](C(=O)N2CCc3cc(OC)c(OC)cc3C2)[C@H]2C(=O)O[C@H](c3ccccc3)[C@H](c3ccccc3)N2[C@@H]1c1ccccc1OCCO)C(=O)OC`, for which the composite z-score was found to be 1.21 in [1]; 1.19 in assay [2]; 0.536 in assay [3]; 0.613 in assay [4]; 1.4 in [5]; 1.39 in assay [6]. Besides, the composite z-score was found to be 1.55 in the assay with Lefty1 and 1.17 in assay [8]. In addition, the z-score was -1.64 in assay [7] and -0.134 (inactive) in assay [9].

`CCCc1cc2c(n1CCc1ccc(Cl)cc1)C(C)C1CN(C(=O)c3ccccc3)C(C)(C(=O)OC)C21` (stereo not given): the composite z-score is 1.6 in assay [1]; 1.22 in assay [2]; 1.96 in assay [3]; 1.02 in assay [4]; 0.114 in assay [5]; -1.41 in [6]. The composite z-score in the assay with Lefty1 was -0.766; in assay [8], 1.34. Also, the values for the z-score in assay [7] and in [9] were 1.25 and -0.548 (inactive), respectively.

As to `CC(C)=CCCC=C(C)C(O)C1C=CC2C(=O)N(c3ccccc3)C(=O)C2N1Nc1ccc(C#N)cc1` (stereo not given), the composite z-score was 1 in assay [1]; 1.21 in assay [2]; 0.901 in [3]; 0.972 in [4]; 1.31 in assay [5]; 0.333 in assay [6]. Besides, the figures for the composite z-score (with Lefty1; in assay [8]) were 0.507 and 1.06, respectively. Also, the values for the z-score in assay [7] and in assay [9] were -0.902 and -1.32 (inactive), respectively.

Regarding `CN1C(=O)C2C(C1=O)C1C=C(c3ccc(CO)cc3)C2C(C2CC2)N1C` (stereo not given), the composite z-score was 0.958 in [1]; -0.164 in [2]; -0.324 in assay [3]; -0.578 in [4]; -0.17 in assay [5]; -0.124 in [6]. The composite z-score with Lefty1 is -0.617; in assay [8], -0.0515. The z-score in [7] is -0.808; in [9] it was 0.279 (inactive).

As to `COC(=O)C(CC#Cc1ccc2c(c1)[C@]1(C(=O)N2)[C@H](C(=O)NC[C@H](O)c2ccccc2)[C@H]2C(=O)O[C@H](c3ccccc3)[C@H](c3ccccc3)N2[C@@H]1c1ccccc1OCCO)C(=O)OC`, the composite z-score was found to be 2.68 in assay [1]; 1.23 in [2]; 0.289 in assay [3]; 0.478 in [4]; 1.25 in assay [5]; 1.56 in [6]. In addition, the composite z-score in the assay on Lefty1 is 0.221; in assay [8], 1.09. Moreover, the z-score is -0.693 in [7] and 0.742 (inactive) in assay [9].

`COC(=O)[C@]1(CCC(=O)OC(C)(C)C)N=C(c2ccc(OCCCO)cc2)O[C@@H]1c1ccccc1N=[N+]=[N-]`: the composite z-score was 0.477 in [1]; 0.993 in assay [2]; -0.212 in [3]; -0.306 in assay [4]; 1.29 in assay [5]; 0.626 in [6]. For the same compound, the composite z-score is -0.0341 in the assay on Lefty1 and 0.658 in assay [8]. Moreover, the values for the z-score in assay [7] and in [9] were 1.3 and -6.42 (inactive), respectively.

With `O=C(NCCN1CCOCC1)[C@@H]1c2ccccc2C(=O)N(Cc2ccccc2C(F)(F)F)[C@H]1c1ccc(CO)cc1`, the composite z-score was -1.48 in [1]; 0.0783 in [2]; -0.331 in assay [3]; -0.676 in assay [4]; -0.2 in [5]; -0.0425 in [6]. Also, the composite z-score with Lefty1 is -1.24; in assay [8], 0.708. The z-score in assay [7] is 2.63; in assay [9], -0.676 (inactive).
